± gives the standard deviation of the averaged measurements.
Experiments:
Test in all cases: promoter activity interaction Z-score (Lux/OD deviation from empty-vector control); higher = stronger promoter induction by the compound
[1] = tested on: E. coli BW25113 tolCp lux reporter
In short: (§1)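 E. coli BW25113 luxCDABE reporter strains grew at 37°C in 40 µl LB Lennox in 384-well plates, with OD600 and luminescence read every 30 min for 12 h. After integration over 0–8 h for wild type or 1–9 h for deletion strains, wells under 10% of the median growth value were removed. Each score is the Z-transformed residual of growth-normalised luminescence fitted against a control.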

[2] = tested on: E. coli BW25113 acrABp lux reporter
In short: as §1

[3] = tested on: E. coli BW25113 marRABp lux reporter
In short: as §1

[4] = tested on: E. coli BW25113 micFp lux reporter
In short: as §1

[5] = tested on: E. coli BW25113 ompFp lux reporter
In short: as §1

[6] = tested on: E. coli BW25113 robp lux reporter
In short: as §1

[7] = tested on: E. coli BW25113 soxSp lux reporter
In short: as §1

[8] = 0.011 µg/ml, genetic background: wild type
[9] = 0.011 µg/ml, genetic background: ΔmarA
[10] = 0.011 µg/ml, genetic background: Δrob
[11] = 0.011 µg/ml, genetic background: ΔsoxS
[12] = 0.022 µg/ml, genetic background: wild type
[13] = 0.022 µg/ml, genetic background: ΔmarA
[14] = 0.022 µg/ml, genetic background: Δrob
[15] = 0.022 µg/ml, genetic background: ΔsoxS
[16] = 0.044 µg/ml, genetic background: wild type
[17] = 0.044 µg/ml, genetic background: ΔsoxS

SMILES: COc1ccc(C[C@H](N)C(=O)N[C@H]2[C@@H](O)[C@H](n3cnc4c(N(C)C)ncnc43)O[C@@H]2CO)cc1 [Puromycin]
- promoter activity interaction Z-score ([1]; 3.1 µg/ml, genetic background: Δrob): -0.281 ± 0.23
- promoter activity interaction Z-score ([1]; 3.1 µg/ml, genetic background: ΔsoxS): 0.126 ± 0.63
- promoter activity interaction Z-score ([1]; 6.1 µg/ml, genetic background: wild type): -0.252 ± 0.51
- promoter activity interaction Z-score ([1]; 6.1 µg/ml, genetic background: ΔmarA): -0.611 ± 0.2
- promoter activity interaction Z-score ([1]; 6.1 µg/ml, genetic background: Δrob): -0.785 ± 0.27
- promoter activity interaction Z-score ([1]; 6.1 µg/ml, genetic background: ΔsoxS): -0.165 ± 0.34
- promoter activity interaction Z-score ([1]; 12.2 µg/ml, genetic background: wild type): -0.285 ± 0.69
- promoter activity interaction Z-score ([1]; 12.2 µg/ml, genetic background: ΔmarA): 0.412 ± 0.11
- promoter activity interaction Z-score ([1]; 12.2 µg/ml, genetic background: Δrob): -0.374 ± 0.33
- promoter activity interaction Z-score ([1]; 12.2 µg/ml, genetic background: ΔsoxS): -0.186 ± 0.2
- promoter activity interaction Z-score ([1]; 24.5 µg/ml, genetic background: wild type): 1.04 ± 0.64
- promoter activity interaction Z-score ([1]; 24.5 µg/ml, genetic background: ΔmarA): 1.74
- promoter activity interaction Z-score ([1]; 24.5 µg/ml, genetic background: Δrob): -0.0754 ± 0.73
- promoter activity interaction Z-score ([1]; 24.5 µg/ml, genetic background: ΔsoxS): 0.227 ± 0.79

SMILES: COc1c(N2C[C@@H]3CCCN[C@@H]3C2)c(F)cc2c(=O)c(C(=O)O)cn(C3CC3)c12 [Moxifloxacin]
- promoter activity interaction Z-score [2, 8]: 0.0749 ± 0.025
- promoter activity interaction Z-score [2, 9]: -0.567 ± 0.78
- promoter activity interaction Z-score [2, 10]: 0.0419 ± 0.7
- promoter activity interaction Z-score [2, 11]: 0.247 ± 0.25
- promoter activity interaction Z-score [2, 12]: 0.793 ± 0.42
- promoter activity interaction Z-score [2, 13]: 1.07 ± 0.44
- promoter activity interaction Z-score [2, 14]: 0.898 ± 1.1
- promoter activity interaction Z-score [2, 15]: 0.353 ± 0.12
- promoter activity interaction Z-score [2, 16]: 3.94
- promoter activity interaction Z-score [2, 17]: 2.12 ± 1.1
- promoter activity interaction Z-score [3, 8]: 0.044 ± 0.089
- promoter activity interaction Z-score [3, 9]: 0.14 ± 0.15
- promoter activity interaction Z-score [3, 10]: -0.0981 ± 0.19
- promoter activity interaction Z-score [3, 11]: 0.00173 ± 0.15
- promoter activity interaction Z-score [3, 12]: 0.5 ± 0.56
- promoter activity interaction Z-score [3, 13]: 1.62 ± 0.86
- promoter activity interaction Z-score [3, 14]: 0.689 ± 0.17
- promoter activity interaction Z-score [3, 15]: 0.0296 ± 0.046
- promoter activity interaction Z-score [3, 16]: 4.34 ± 1.7
- promoter activity interaction Z-score [3, 17]: 2.52 ± 1.1
- promoter activity interaction Z-score [4, 8]: -0.2 ± 0.019
- promoter activity interaction Z-score [4, 9]: 0.154 ± 0.019
- promoter activity interaction Z-score [4, 10]: 0.0249 ± 0.077
- promoter activity interaction Z-score [4, 11]: -0.0364 ± 0.073
- promoter activity interaction Z-score [4, 12]: -0.17 ± 0.072
- promoter activity interaction Z-score [4, 13]: 0.371 ± 0.036
- promoter activity interaction Z-score [4, 14]: 0.129 ± 0.04
- promoter activity interaction Z-score [4, 15]: 0.0515 ± 0.087
- promoter activity interaction Z-score [4, 16]: -0.648 ± 0.45
- promoter activity interaction Z-score [4, 17]: -0.721 ± 0.42
- promoter activity interaction Z-score [5, 8]: 0.138 ± 0.022
- promoter activity interaction Z-score [5, 9]: -0.0717 ± 0.18
- promoter activity interaction Z-score [5, 10]: 0.0886 ± 0.25
- promoter activity interaction Z-score [5, 11]: 0.123 ± 0.17
- promoter activity interaction Z-score [5, 12]: 0.271 ± 0.48
- promoter activity interaction Z-score [5, 13]: 0.695 ± 0.25
- promoter activity interaction Z-score [5, 14]: 0.555 ± 0.53
- promoter activity interaction Z-score [5, 15]: 0.184 ± 0.35
- promoter activity interaction Z-score [5, 16]: -0.0419 ± 2.9
- promoter activity interaction Z-score [6, 8]: 1.08 ± 0.33
- promoter activity interaction Z-score [6, 9]: 0.716 ± 0.13
- promoter activity interaction Z-score [6, 10]: 0.563 ± 0.16
- promoter activity interaction Z-score [6, 11]: 0.0805 ± 0.38
- promoter activity interaction Z-score [6, 12]: 0.311 ± 0.14
- promoter activity interaction Z-score [6, 13]: 0.295 ± 0.073
- promoter activity interaction Z-score [6, 14]: 0.251 ± 0.47
- promoter activity interaction Z-score [6, 15]: 0.687 ± 0.83
- promoter activity interaction Z-score [6, 16]: -1.23 ± 0.75
- promoter activity interaction Z-score [6, 17]: 1.18 ± 0.81
- promoter activity interaction Z-score [7, 8]: 0.023 ± 0.037
- promoter activity interaction Z-score [7, 9]: -0.096 ± 0.089
- promoter activity interaction Z-score [7, 10]: 0.0641 ± 0.18
- promoter activity interaction Z-score [7, 11]: 0.135 ± 0.027
- promoter activity interaction Z-score [7, 12]: 0.0383 ± 0.078
- promoter activity interaction Z-score [7, 13]: -0.0462 ± 0.065
- promoter activity interaction Z-score [7, 14]: -0.139 ± 0.043
- promoter activity interaction Z-score [7, 15]: 0.616 ± 0.023
- promoter activity interaction Z-score [7, 16]: 0.204 ± 0.017
- promoter activity interaction Z-score [7, 17]: 2.34 ± 1.4
- promoter activity interaction Z-score [1, 8]: 0.549 ± 0.068
- promoter activity interaction Z-score [1, 9]: -0.242 ± 0.2
- promoter activity interaction Z-score [1, 10]: -0.0406 ± 1.1
- promoter activity interaction Z-score [1, 11]: 0.127 ± 0.0073
- promoter activity interaction Z-score [1, 12]: -0.356 ± 0.14
- promoter activity interaction Z-score [1, 13]: -0.296 ± 0.43
- promoter activity interaction Z-score [1, 14]: -0.0729 ± 0.065
- promoter activity interaction Z-score [1, 15]: 1.75 ± 2.6
- promoter activity interaction Z-score [1, 16]: 0.111 ± 0.07
- promoter activity interaction Z-score [1, 17]: 0.782 ± 1.2

— the supplement of paper PMC12282887
